About 13,000 (27%) of roughly 48,000 compounds showed an effect of 50% or more. This is one part of the list.

Consider 76 compounds from ChEMBL document CHEMBL3988442, “University of Dundee, Small-Polar-MMV Screening Library” (2021).

The test system of the experiment is Wolbachia pipientis. In words: Anti-Wolbachia Cell-Based Screen. The class given is functional. Also noted: scale not given: in the data most compounds retested in dose-response had high values. Conditions: 5 µM.
For `CCN(CC1CCOC1)C(=O)Nc1ccc(N2CCCC2)nc1` (stereo unspecified), the “Percent Effect” value is -5.429%.

As to `O=C1CC(C(=O)O)C2(CCN(C(=O)Nc3ccccc3Cl)CC2)N1` (stereo unspecified), the “Percent Effect” value was 8.972%.

In the case of `Cc1nnc(CCNC(=O)C(c2ccc(F)cc2)N(C)C)[nH]1` (stereo unspecified), the “Percent Effect” value is 15.69%.

Consider `CN(Cc1cccs1)C(=O)CN1CCCC1Cn1cncn1` (stereo unspecified), for which the “Percent Effect” value is reported as 4.485%.

For `Cc1cnccc1CNCc1ccc(OC23CCCN(CC2)C3)cc1` (stereo unspecified), the “Percent Effect” value is reported as 106.9%.

Consider `Cc1c(C)n(CC(O)CN2CCCCCC2)c2c(Cl)cccc12` (stereo unspecified), for which the “Percent Effect” value is listed as 9.081%.

Turning to `O=C(NCc1ccccc1)c1nc2c(o1)CN(C(=O)c1cccnc1)C2.O=C(O)C(F)(F)F`, the “Percent Effect” value was -11.3%.

Regarding `CCn1ccnc1CN1CCCN(C(=O)c2cccn2C)CC1`, the “Percent Effect” value is given as 1.946%.

With `COc1ccc(CN2CCN(C(=O)N(C)C)[C@@H]3CS(=O)(=O)C[C@@H]32)cc1F`, the “Percent Effect” value is -14.55%.

With `CC(C)NC(=O)[C@@H]1CN(Cc2ccc3c(c2)OCO3)C[C@H]2OCC[C@H]21.O=C(O)C(F)(F)F`, the “Percent Effect” value is -18.01%.

Consider `CC(C)(NS(C)(=O)=O)c1nc(-c2cccc(Cl)c2)no1`, for which the “Percent Effect” value is on record as 115.9%.

Turning to `CN(C)C[C@H]1OC[C@@H]2CCN(C(=O)NCc3cccc(F)c3)C[C@@H]21`, the “Percent Effect” value was 12.45%.

`CC1=N[C@@]2(CC[C@@H]3CN(S(=O)(=O)CC(C)C)C[C@@H]32)C(=O)N1CC1CC1`: the “Percent Effect” value is reported as 5.74%.

As to `Cc1occc1CNC(=O)N(CCCO)C1CCc2ccccc21` (stereo unspecified), the “Percent Effect” value is given as -0.08809%.

Consider `Cc1cccc(COC[C@@H]2CC[C@H]3[C@H](CCN3Cc3ccco3)O2)n1.O=C(O)C(F)(F)F.O=C(O)C(F)(F)F`, for which the “Percent Effect” value came out at -8.217%.

As to `Cn1ccnc(Nc2ccc3c(c2)CCN3C(=O)c2ccoc2)c1=O`, the “Percent Effect” value was 61.04%.

`CC(NCc1cccn1C)c1noc(-c2ccc(Cl)cc2)n1` (stereo unspecified): the “Percent Effect” value came out at -2.056%.

Turning to `CC1(C(=O)NCCCOc2ccccc2F)CC(=O)N2C=CC=CC2=N1` (stereo unspecified), the “Percent Effect” value is 94.6%.

Take `Cc1ccc(CN2CCC3(CC2)CC(c2cccnc2)CO3)s1.O=C(O)C(F)(F)F.O=C(O)C(F)(F)F` (stereo unspecified): the “Percent Effect” value came to -3.874%.

`Cc1ncc(C)c(N2CCCC(CO)(Cc3cccc(Cl)c3)C2)n1` (stereo unspecified): the “Percent Effect” value is -4.145%.

In the case of `Cc1ccc(CNC(=O)C2CCN(C(=O)C(C)C)CC2)n1C`, the “Percent Effect” value is -14.75%.

`O=c1ccc(-n2ccnc2)nn1CCNS(=O)(=O)c1ccc(Br)cc1`: the “Percent Effect” value was determined as -0.5803%.

As to `Cc1cc(C)nc(N2CCOC(C)(C(=O)N(C)C)C2)n1` (stereo unspecified), the “Percent Effect” value is given as 205.4%.

In the case of `COc1ccnc(N2CCN(Cc3ncc(-c4ccccc4)o3)CC2)n1`, the “Percent Effect” value was -5.442%.

For the compound `CN(Cc1ccco1)C(=O)CN1CCN(C)c2ccccc2C1`, the “Percent Effect” value is -2.251%.

With `N#CCCN(Cc1ccco1)C(=O)c1ccc(OCC2CC2)cc1`, the “Percent Effect” value was 40.98%.

`O=C(O)CCNC(=O)Cc1csc(-c2cccc(Cl)c2)n1`: the “Percent Effect” value is given as 119%.

Take `CN(C(=O)c1ccc(NC(=O)c2cc[nH]n2)cc1)C1CCCCC1`: the “Percent Effect” value was -4.101%.

Consider `CC(=O)N1CCC(Cc2cnc(Nc3cc(C)on3)cn2)CC1`, for which the “Percent Effect” value was found to be 121.6%.

Regarding `O=C(NCCCO)Nc1ccccc1`, the “Percent Effect” value is on record as -6.748%.

As for `CC1NC(=O)COC12CCN(C(=O)Cc1ccsc1)CC2` (stereo unspecified), the “Percent Effect” value is recorded as -21.8%.

Turning to `O=C(CCSc1ccccc1F)N1CCN(c2cnccn2)CC1`, the “Percent Effect” value amounted to 4.662%.

For `CNc1nc(C(=O)N2CCN(c3cc(C)nc(C)c3)CC2)cs1`, the “Percent Effect” value is listed as 104.9%.

Take `COC(=O)CCCNC(=O)N1CCc2c(F)ccc(F)c2C1`: the “Percent Effect” value is reported as -9.292%.

Consider `CN(Cc1cccc(OC(F)(F)F)c1)C(=O)c1ccncc1F`, for which the “Percent Effect” value amounted to 3.384%.

Take `CSCc1noc(Cn2ncn3cccc3c2=O)n1`: the “Percent Effect” value is 40.19%.

On to `CNS(=O)(=O)C1CCN(c2cc(C(C)C)nc(C(C)C)n2)C1` (stereo unspecified), for which the “Percent Effect” value was determined as 80.93%.

As for `Cc1nnc2n1CCN(Cc1csc(-c3ncccn3)n1)C2`, the “Percent Effect” value worked out at 110.5%.

For `Cc1ccc(N2CCC(NCc3cnc(C4CCC4)s3)CC2)nc1`, the “Percent Effect” value turned out to be 10.22%.

Turning to `Cc1cc(C)n(Cc2cc(C(=O)N3CCCC3c3ccccn3)n[nH]2)n1` (stereo unspecified), the “Percent Effect” value came to 101.3%.

On to `Cn1c(=O)n(C)c2nc(Cl)c(CC(=O)c3ccc(F)cc3)n2c1=O`, for which the “Percent Effect” value was found to be 131.2%.

Regarding `CC(C)(C)c1ncc(C(=O)NCCNC(=O)c2ccccc2)s1`, the “Percent Effect” value was determined as 3.571%.

For the compound `O=C(CN1CCCCCC1)NCc1cccnc1Oc1ccccc1`, the “Percent Effect” value is given as -1.634%.

For the compound `Cn1c(=O)ccn(CC(=O)Nc2cnccc2O)c1=O`, the “Percent Effect” value is on record as -3.574%.

As for `N#Cc1cccc(CNC(=O)C2=NN(c3ccccc3)C(=O)CN2)c1`, the “Percent Effect” value was -6.333%.

Consider `CC(C)C(=O)N1CCN(Cc2cc(-c3ccncc3)nn2C)CC1`, for which the “Percent Effect” value is recorded as -9.87%.

Take `Cn1cc(C2CCCN2C(=O)CCn2ccc3ccccc32)cn1` (stereo unspecified): the “Percent Effect” value stood at 20.59%.

As to `Cc1cnc(CNC(=O)[C@@]23CCO[C@@H]2CCNC3)cn1.O=C(O)C(F)(F)F`, the “Percent Effect” value worked out at 84.34%.

Take `CN(Cc1ccco1)C[C@H]1OC[C@@H]2CCN(Cc3nccs3)C[C@@H]21`: the “Percent Effect” value is on record as -15.41%.

Consider `O=c1oc(-c2ccc(F)cc2)nn1CCS(=O)(=O)c1ccccc1`, for which the “Percent Effect” value was determined as 3.372%.

With `Cn1cncc1-c1nnc([C@H]2CCN(Cc3ncc[nH]3)C2)o1`, the “Percent Effect” value was -1.708%.

For the compound `COC(CNC(=O)c1ccc(NC(C)=O)cc1)c1cccc(Cl)c1` (stereo unspecified), the “Percent Effect” value was -77.03%.

Turning to `CC(C)(C)c1nnc(CN2CCN(C(=O)N3CCCCC3)CC2)o1`, the “Percent Effect” value is 1.432%.

`CCn1ccc(C(=O)N2CCOC(c3nc(-c4cccs4)no3)C2)n1` (stereo unspecified): the “Percent Effect” value is given as 106.6%.

`CC(C)NC(=O)CCN1CCC(C(=O)c2cc(F)ccc2F)CC1`: the “Percent Effect” value is -38.81%.

On to `CCCN1Cc2cc(Br)ccc2OCC1=O`, for which the “Percent Effect” value is listed as 11.44%.

Consider `O=C1C(N2CCOCC2)CCCN1Cc1cccc(C(F)(F)F)c1` (stereo unspecified), for which the “Percent Effect” value was 85.07%.

As to `O=C(Cn1c(=O)oc2ccccc21)N1Cc2cnn(CCO)c2C1`, the “Percent Effect” value was -5.203%.

Consider `CC(C)(CN1CCCC1)CN1CCC(Cn2cc(C3CC3)nn2)CC1`, for which the “Percent Effect” value is listed as 12.62%.

For the compound `O=C(c1ccsc1)N1CCC2(CCN2Cc2ccc(F)cc2)C1` (stereo unspecified), the “Percent Effect” value was -0.5147%.

Consider `COCC(=O)Nc1ccc([C@@H](O)[C@H]2COCC(=O)N2CC(C)C)cc1`, for which the “Percent Effect” value is reported as 0.04576%.

Regarding `CC(C)NC(=O)N1CC[C@H]2N(C)CC[C@@]2(C(=O)Nc2cccnc2)CC1`, the “Percent Effect” value is given as 104%.

`COc1ccc(C(=O)C2CCCN(c3cc(OC)ncn3)C2)c(C)c1` (stereo unspecified): the “Percent Effect” value is given as -87.76%.

Turning to `O=C(CCCn1cncn1)N1CCCCC1c1nccs1` (stereo unspecified), the “Percent Effect” value was -0.08053%.

As to `O=C(NCC1CCCO1)c1nc2c(s1)CCCN2C(=O)C1CC1` (stereo unspecified), the “Percent Effect” value came out at 108.2%.

With `CNc1nc(C(=O)N2CCC3(CCCN(C)C3=O)C2)cs1` (stereo unspecified), the “Percent Effect” value was -18.85%.

For the compound `CN(C)C(=O)N1CC(C(=O)NCC2CC2)C2(CCOCC2)C1` (stereo unspecified), the “Percent Effect” value was 105.7%.

Regarding `COC1CCN(S(=O)(=O)N2CCC3(CCCNC3=O)C2)CC1` (stereo unspecified), the “Percent Effect” value stood at 4.322%.

For `CC(C)NC(=O)[C@@H]1Cc2[nH]cnc2CN1CCCc1ccccc1`, the “Percent Effect” value was found to be -2.135%.

Take `CCCC(C)NC(=O)CCN1C(=O)CCc2cc(F)ccc21` (stereo unspecified): the “Percent Effect” value was -15.19%.

On to `COc1cc(CN(C)C(=O)NCCNC(=O)C2CC2)ccc1SC`, for which the “Percent Effect” value is recorded as 6.493%.

For the compound `Cc1cccc(CN2CCN(C(=O)c3cc(C4CC4)[nH]n3)CC2)c1`, the “Percent Effect” value is recorded as 106.2%.

With `O=C(Cn1ccc(=O)c2ccccc21)Nc1cnccc1O`, the “Percent Effect” value amounted to 11.9%.

As for `CCCn1ncc(C(=O)NCc2n[nH]c3c2CCCCC3)c1C`, the “Percent Effect” value is reported as -11.8%.

In the case of `CC(C)NC(=O)NCCCOC1CCOCC1`, the “Percent Effect” value was -1.893%.

Take `Cc1ccc(N2CCN(C(=O)[C@@H]3CCC(=O)N3)CC2=O)cc1`: the “Percent Effect” value was 107.8%.
